# Measurements as given in PubChem BioAssay (NCATS).
# Values joined by “and” are separate entries in the source; they are usually repeats but may differ in a detail not shown here. Equal values may be shown once. Records with an inconclusive call do not appear. A call without a number means that no potency is given here. Active and inactive are the calls of the source. Calls follow the shape of the dose curve; as a rule, active = well fitted curve in the direction sought with a large enough effect; inconclusive = small, poorly fitted or top-dose-only effect, or another doubt; inactive = no such curve, though single readings can be large; an effect the other way counts as inactive or inconclusive.
# Key:
# Furin (Homo sapiens) = Furin (Homo sapiens) (UniProt P09958); test: Furin counterscreen qHTS for Zika virus inhibitors (AID 1347149); details: furin enzymatic counterscreen, fluorogenic substrate; series mostly up to 57.5 µM; also: nearly all actives have a fitted effect of over 70% in size; also: potency is read from the fitted curve at half-maximal effect
# Furin (Homo sapiens), sequence (P09958 whole entry, looked up): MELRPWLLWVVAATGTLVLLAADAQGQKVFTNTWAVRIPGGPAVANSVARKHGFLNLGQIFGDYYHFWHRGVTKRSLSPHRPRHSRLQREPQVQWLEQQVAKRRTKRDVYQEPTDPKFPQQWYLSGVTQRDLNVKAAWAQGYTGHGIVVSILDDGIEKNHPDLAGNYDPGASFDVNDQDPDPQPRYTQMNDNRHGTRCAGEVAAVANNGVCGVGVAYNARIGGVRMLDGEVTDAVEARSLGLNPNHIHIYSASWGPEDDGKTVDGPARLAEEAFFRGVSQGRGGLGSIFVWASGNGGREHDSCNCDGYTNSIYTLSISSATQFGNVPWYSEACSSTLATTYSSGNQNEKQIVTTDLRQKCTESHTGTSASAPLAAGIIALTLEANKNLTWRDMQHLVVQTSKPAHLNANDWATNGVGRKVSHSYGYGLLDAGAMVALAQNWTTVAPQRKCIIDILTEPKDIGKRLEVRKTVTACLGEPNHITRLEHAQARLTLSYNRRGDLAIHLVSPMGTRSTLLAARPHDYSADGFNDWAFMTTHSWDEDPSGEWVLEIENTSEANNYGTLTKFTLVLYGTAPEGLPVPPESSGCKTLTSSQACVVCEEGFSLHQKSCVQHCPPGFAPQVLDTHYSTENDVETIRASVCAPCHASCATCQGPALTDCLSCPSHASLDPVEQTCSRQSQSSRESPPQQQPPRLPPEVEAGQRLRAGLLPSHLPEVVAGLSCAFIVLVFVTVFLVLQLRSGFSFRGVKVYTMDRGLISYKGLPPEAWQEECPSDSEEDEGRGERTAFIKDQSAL
# Outline: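 Fluorogenic cleavage of BOC-RVRR-AMC (2 microM final, Km ~15 µM) was monitored (ex 340, em 450 nm) at 37C after 15 min RT preincubation of 5 nM furin with compounds in HEPES pH 7.0 buffer with CaCl2 and Triton X-100. Percent inhibition was fitted to a 4-parameter Hill curve.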
# [1] = tested on: Zika virus NS2B-NS3 protease (unlinked); test: Optimization of GU AMC qHTS for Zika virus inhibitors: Unlinked NS2B-NS3 protease assay (AID 1347151); details: recombinant ZIKV NS2B-NS3 protease, fluorogenic AMC substrate; series mostly up to 52.5 µM; also: nearly all actives have a fitted effect of over 80% in size; also: potency is read from the fitted curve at half-maximal effect
# Outline: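 Fluorescence read-out (340 nm ex / 450 nm em) of AMC peptide cleavage, taken immediately and after 15 min at room temperature (~20% conversion). Enzyme was the unlinked NS2B–NS3 complex at 25 nM in Tris pH 8.0 buffer.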
# [2] = tested on: Zika virus NS2B-NS3 protease (linked construct); test: Confirmatory screen NINDS AMC qHTS for Zika virus inhibitors (AID 1347152); details: Purified linked NS2B-NS3, AMC substrate fluorescence; series mostly up to 56.6 µM; also: nearly all actives have a fitted effect of over 70% in size; also: potency is read from the fitted curve at half-maximal effect
# Outline: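 Linked NS2B-NS3 1 nM, Tris pH 8.0/0.01% Tween 20; cpd 15 min RT dark; + Nle-KRR-AMC 10 µM (Km 18.3 µM); read 0 and 15 min, 340/450 nm; %inh vs controls, 4-param Hill.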
# [3] = tested on: Zika virus NS2B-NS3 protease (unlinked complex); test: Confirmatory screen GU AMC qHTS for Zika virus inhibitors (AID 1347153); details: Recombinant NS2B-NS3 protease, AMC substrate fluorescence; series mostly up to 57.1 µM; also: nearly all actives have a fitted effect of over 70% in size;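 as to potency: enzyme at 25 nM with substrate at 10 µM below its Km of 18.3 µM; potency is read from the fitted curve at half-maximal effect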
# Outline: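 Noncovalent NS2B hydrophilic domain/NS3 protease complex (25 nM) in 10 mM Tris-HCl pH 8.0, 0.01% Tween 20 was preincubated 15 min at room temperature with compounds. Then 10 µM AMC substrate (Km 18.3 µM) was added; fluorescence was read over 15 min and fitted to a 4-parameter Hill equation.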
# [4] = target: N-terminal Xaa-Pro-Lys N-methyltransferase 1 (Homo sapiens) (UniProt Q9BV86); test: qHTS Assay for Inhibitors of N-terminal methyltransferase 1 (NTMT1): LOPAC validation of the NTMT1 SAHH-coupled ThioGlo3 Assay (AID 1347143); details: recombinant NTMT1, SAHH-coupled ThioGlo3 fluorescence; series mostly up to 114 µM;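 also: SAH from peptide methylation measured as thiol fluorescence via SAHH coupling and ThioGlo3; nearly all actives have a fitted effect of over 70% in size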
# N-terminal Xaa-Pro-Lys N-methyltransferase 1 (Homo sapiens), sequence (Q9BV86 whole entry, looked up): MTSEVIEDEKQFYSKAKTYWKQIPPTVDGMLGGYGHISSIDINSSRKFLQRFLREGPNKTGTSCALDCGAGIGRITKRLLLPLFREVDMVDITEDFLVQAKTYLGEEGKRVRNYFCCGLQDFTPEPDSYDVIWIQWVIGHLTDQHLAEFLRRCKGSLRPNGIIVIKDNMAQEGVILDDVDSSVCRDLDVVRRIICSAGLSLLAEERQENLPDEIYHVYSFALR
# Outline: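 Inhibition of NTMT1 methylation of peptide SPKRIA is followed by converting SAH with SAHH and labelling the released thiol with ThioGlo3. Plates are read at 340/450nm before and 30 min after reagent addition, both at room temperature.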
# [5] = tested on: Zika virus NS2B-NS3 protease; test: Primary screen GU AMC qHTS for Zika virus inhibitors (AID 1347154); details: Zika NS2B-NS3 unlinked protease, AMC fluorogenic substrate; series mostly up to 54.1 µM; also: nearly all actives have a fitted effect of over 70% in size; also: potency is read from the fitted curve at half-maximal effect
# Outline: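 Fluorogenic AMC-substrate cleavage by noncovalent NS2B-NS3 protease complex (25 nM, pH 8.0 Tris buffer with Tween 20) followed for 15 minutes at room temperature (~20% conversion). Percent inhibition from ex340/em450 signal change, fitted by 4-parameter Hill equation.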
# [6] = Confirmatory screen GU Rhodamine qHTS for Zika virus inhibitors qHTS (AID 1347157); details: purified enzyme assay, Rhodamine110 substrate fluorescence, 15 min
# Outline: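 A qHTS format was used, with compound concentrations ranging up to 114 microM. Each compound was preincubated with 25 nM NS2B-NS3 protease, and the substrate was then added at 1.5 microM. Curves were fitted with a 4-parameter Hill model.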
smiles,measurement,setting,value
C[C@H]1c2cccc(O)c2C(O)=C2C(=O)[C@]3(O)C(O)=C(C(N)=O)C(=O)[C@@H](N(C)C)[C@@H]3[C@@H](O)[C@@H]21,Potency,Furin (Homo sapiens),inactive
same,Potency,[1],inactive
same,Potency,[2],inactive
same,Potency,[3],inactive
Nc1ccn([C@H]2CC[C@@H](CO)O2)c(=O)n1,Potency,[4],inactive
same,Potency,[1],inactive
same,Potency,[5],inactive
Nc1c2c(nc3ccccc13)CCCC2,Potency,[5],inactive
COc1ccc2[nH]cc(CCNC(C)=O)c2c1,Potency,[5],inactive
CN1CCN(C2=Nc3cc(Cl)ccc3Nc3ccccc32)CC1,Potency,[1],inactive
same,Potency,[5],inactive
CN1CCC(=C2c3ccccc3CC(=O)c3sccc32)CC1,Potency,[1],inactive
same,Potency,[5],inactive
Cn1ccc2cc3c(cc21)CCN3C(=O)Nc1cccnc1,Potency,Furin (Homo sapiens),21.5 µM (active)
same,Potency,[2],24.1 µM (active)
same,Potency,[3],27.1 µM (active)
C[C@@H]1CC(=O)NN=C1c1ccc(NN=C(C#N)C#N)cc1,Potency,[5],inactive
COc1ccccc1OCCNCC(O)COc1cccc2[nH]c3ccccc3c12 (configuration not stated),Potency,[1],inactive
same,Potency,[5],inactive
O=C(c1ccc(F)cc1)C1CCN(CCn2c(=O)[nH]c3ccccc3c2=O)CC1,Potency,Furin (Homo sapiens),inactive
same,Potency,[2],inactive
same,Potency,[3],inactive
same,Potency,[5],inactive
Clc1ccccc1C(c1ccccc1)(c1ccccc1)n1ccnc1,Potency,[4],inactive
same,Potency,[5],inactive
Cc1cn([C@H]2C[C@H](N=[N+]=[N-])[C@@H](CO)O2)c(=O)[nH]c1=O,Potency,[5],inactive
NS(=O)(=O)c1cc2c(cc1Cl)NCNS2(=O)=O,Potency,[4],inactive
same,Potency,[1],inactive
same,Potency,[5],inactive
CN(C)CCCN1c2ccccc2CCc2ccc(Cl)cc21,Potency,[1],inactive
same,Potency,[5],inactive
CC1(CN2CCC(n3c(=O)[nH]c4ccccc43)CC2)OCc2ccccc2-n2cccc21 (configuration not stated),Potency,[5],inactive
CN1C(C(=O)Nc2ccccn2)=C(O)c2ccccc2S1(=O)=O,Potency,[1],inactive
same,Potency,[5],inactive
Cc1cn([C@H]2C=C[C@@H](CO)O2)c(=O)[nH]c1=O,Potency,[4],inactive
same,Potency,[5],inactive
COc1ccccc1OCC(O)CN1CCN(CC(=O)Nc2c(C)cccc2C)CC1 (configuration not stated),Potency,[1],inactive
same,Potency,[5],inactive
CN(C)C(=N)N=C(N)N,Potency,[5],inactive
CCOC(=O)C(C)(C)Oc1ccc(Cl)cc1,Potency,[4],inactive
same,Potency,[1],inactive
same,Potency,[5],inactive
COc1nc(C)nc(Cl)c1NC1=NCCN1,Potency,[4],inactive
same,Potency,[1],inactive
same,Potency,[5],inactive
CNCCCC12CCC(c3ccccc31)c1ccccc12,Potency,[1],inactive
same,Potency,[5],inactive
CC(C)(Oc1ccc(C2CC2(Cl)Cl)cc1)C(=O)O (configuration not stated),Potency,[4],inactive
same,Potency,[1],inactive
same,Potency,[5],inactive
CCCNCC(O)COc1ccccc1C(=O)CCc1ccccc1 (configuration not stated),Potency,[1],inactive
same,Potency,[5],inactive
Cc1ccc(C(=O)Nc2ccc(S(=O)(=O)O)c3cc(S(=O)(=O)O)cc(S(=O)(=O)O)c23)cc1NC(=O)c1cccc(NC(=O)Nc2cccc(C(=O)Nc3cc(C(=O)Nc4ccc(S(=O)(=O)O)c5cc(S(=O)(=O)O)cc(S(=O)(=O)O)c45)ccc3C)c2)c1,Potency,[4],inactive
same,Potency,[1],16.8 µM (active)
same,Potency,[5],5.01 µM (active)
same,Potency,[6],2.82 µM (active) and 2 µM (active) and 2.24 µM (active)
CN1CCN2c3ccccc3Cc3ccccc3C2C1 (configuration not stated),Potency,[1],inactive
same,Potency,[5],inactive
O=C(c1ccc(OCCN2CCCCC2)cc1)c1c(-c2ccc(O)cc2)sc2cc(O)ccc12,Potency,[1],inactive
same,Potency,[5],inactive
O=c1c(-c2ccc(O)cc2)coc2cc(O)cc(O)c12,Potency,[1],inactive
same,Potency,[5],inactive
